# Assay outcomes as filed in PubChem.
# Sampled rows, rich in hits. Any-hit rate of the full collection: about 4.6%.
# D1 potentiator – enhances dopamine response at the human D1 receptor; P21728; HEK293 TREx D1 cells, calcium flux, dopamine EC20 potentiation; potentiation, % at 10 µM; hit rate 0.036% among 360,000; in the data active means potentiation above about 30%; further: 0% is about no effect
# D1 agonist – agonists of human D1 dopamine receptor; activation, % at 2 µM; hit rate 1% among 360,000; P21728; HEK293 T-REx D1 cells, calcium flux, agonist mode; further: 0% is about no effect
#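 Inducible HEK293 T-REx D1 cells, force-coupled to calcium signalling, were plated at 4000 cells/well with tetracycline and held overnight at 30 C. After no-wash calcium dye loading, compound-evoked calcium rise over 180 s flagged agonists.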
# TRHR agonist – activates the human TRH receptor; hit rate 0.18% among 360,000; TRHR cells, calcium flux fluo-8, FDSS agonist mode; P34981; activation, % at 2 µM; AID 493084; further: 0% is about no effect
# Target sequence (P34981 whole entry, looked up): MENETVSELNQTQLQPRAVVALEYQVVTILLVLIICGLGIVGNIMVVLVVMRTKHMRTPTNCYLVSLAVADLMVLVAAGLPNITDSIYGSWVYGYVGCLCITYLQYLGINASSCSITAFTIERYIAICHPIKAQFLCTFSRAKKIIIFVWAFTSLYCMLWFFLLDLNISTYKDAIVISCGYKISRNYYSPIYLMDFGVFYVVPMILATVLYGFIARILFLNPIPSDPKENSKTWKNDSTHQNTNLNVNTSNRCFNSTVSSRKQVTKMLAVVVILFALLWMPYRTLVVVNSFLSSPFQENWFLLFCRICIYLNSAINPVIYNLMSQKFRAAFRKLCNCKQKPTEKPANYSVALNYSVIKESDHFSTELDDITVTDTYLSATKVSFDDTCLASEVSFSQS
#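 TRHR-expressing cells loaded with fluo-8 calcium dye; 23 nL library compound pin-transferred, kinetic FDSS fluorescence (Ex 480/Em 530) recorded about 180 s for agonist-induced calcium release, before a 10 nM TRH EC20 addition for potentiator mode.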
# D1 antagonist – antagonists of human D1 dopamine receptor; hit rate 3.2% among 360,000; activity change, negative = inhibition, % at 10 µM; HEK293 TREx D1 cells, calcium flux, dopamine EC80; active compounds read low; P21728; in the data active means activity change below about -30%; further: on the % scale 0 is the no-effect control and ±100 the full control effect
#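 Using tetracycline-induced force-coupled D1 Hek293 cells and a calcium dye, signals were followed for 180 s after compound, then for 180 s after EC80 dopamine, to detect inhibitors.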
# TRHR enhancer – allosterically enhances the human TRH receptor; P34981; TRHR cells, fluo-8 calcium fluorescence, EC20 TRH enhancement; enhancement, % at 2 µM; hit rate 0.66% among 360,000; AID 493056; in the data active means enhancement above about 30%; further: 0% is about no effect
#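 Enhancer read-out: after compound pinning and an initial kinetic agonist-mode read, an EC20 of TRH (10 nM final) was injected and fluo-8 calcium signal (Ex 480/Em 530) followed at 1 s/cycle for 100 cycles in TRHR-expressing cells.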
# Epigenetic reg – regulators of epigenetic silencing causing reporter derepression in mouse cells. murine LDR cells, GFP reporter derepression, 30 h. Potency, µM (titrated, usually from 53.9 µM), inactives show at the highest dose GFP activation, actives largely listed as activators. hit rate 0.2% among 280,000. AID 1865; active means well fitted activation curve with a large enough effect; inconclusive means small, poorly fitted or top-dose-only effect; further: potency means the concentration at half of the fitted maximal effect; % of control where 0% means no effect; nearly all actives have a fitted effect of over 60% in size
#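 In this reporter-derepression format, murine cells bearing a silenced integrated CMV-GFP locus incubate with test compound (30 h, 37 C), then are washed and imaged; fluorescent objects of 20–120 um count as induced cells.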
# * hit, by the source's call; u = inconclusive; x = not tested or not shown; [ ] = another dose, or the depositor's remark. Unless noted, no stated cut-off is given here; in the data, active means activation above about 30%; inactive means the rest.
SMILES,D1 potentiator,D1 agonist,TRHR agonist,D1 antagonist,TRHR enhancer,Epigenetic reg
CCOc1ccccc1OCCn1nc2ccccc2n1,1,4,0,6,-4,x
COc1cc(CNCCN2CCOCC2)ccc1OCc1c(Cl)cccc1Cl,-3,12,1,8,-1,0%
CCN1C(C)=C(C(=O)OC)C(c2ccccc2)N2C(=O)[C@](O)(C(=O)OC)CC(C(C)=O)=C12 (some centres undefined),x,x,x,x,x,0%[10.1 µM]
CCc1ccccc1NC(=O)C1CCCN(S(=O)(=O)c2ccc3[nH]c(=O)ccc3c2)C1 (centres undefined),0,0,0,1,-7,0%
COc1ccccc1C(=O)Nc1ccc2oc(-c3cccc4c(Br)cccc34)nc2c1,-1,1,0,2,-3,-2%
Cc1csc2nc(COC(=O)c3cccc(NC(=O)COc4ccccc4Cl)c3)cc(=O)n12,-1,0,0,-2,4,u
O=C(Nc1ccccc1OC(F)F)c1oc2ccccc2c1COc1ccccc1,-2,32*,3,-8,-4,0%
CCCS(=O)(=O)c1c(S(=O)(=O)CCC)c2cc(CC)ccn2c1C(=O)c1ccc(Cl)cc1,4,2,0,13,7,3%
Cc1cccc2sc(N(CCCN(C)C)C(=O)CCc3ccccc3)nc12,-10,22,5,-24,16,5%
Cc1[nH]c2ccc(F)cc2c(=O)c1SC(F)(F)C(F)F,-1,20,0,-42*,-8,-1%
Cc1ccc(-n2nc3c(c2NC(=O)c2ccc4c(c2)OCO4)CS(=O)(=O)C3)cc1,-5,1,0,-7,3,x
Cc1cc(SCC(=O)OCC(=O)NC(C)c2ccccc2)c(C)cc1Br (centres undefined),-1,8,0,-41*,14,-1%
O=C(COc1ccc(C(=O)c2ccccc2)cc1)NC1CCCCCC1,-1,12,1,-19,2,0%
COC(=O)c1ccccc1NC(=O)CN1CCC(C(=O)c2ccc3c(c2)OCCO3)CC1,2,7,0,-32*,10,-1%
Cc1nn(-c2ccccc2)c(OC(=O)c2ccccc2F)c1S(=O)(=O)c1ccccc1,-1,-1,0,9,-3,2%
Cc1nn2c(NCc3ccccn3)c3c(nc2c1-c1ccccc1)CCC3,-5,0,-1,8,5,22µM*
c1ccc(-n2ncc3c(NCCN4CCOCC4)ncnc32)cc1,7,1,0,-1,33*,0%
O=C(CSc1c2c(nc3ccccc13)CCC2)Nc1ccc(F)cc1F,-2,-1,-1,-36*,-8,-2%
Cc1cccc(NC(=O)CSc2nnc(-c3ccco3)o2)c1C,2,0,0,1,-3,0%
CCOC(=O)c1c(C)[nH]c(C)c1S(=O)(=O)NCC(=O)NCc1ccc(C)cc1,-1,4,0,-2,-1,-9%
O=C(Nc1ccccc1C(F)(F)F)NC1CCCCC1,-2,4,0,-7,3,-3%
Cc1ccc2c(c1)C(=O)CC1(CCC(C(C)(C)C)CC1)O2 (centres undefined),-2,4,0,-31*,-1,-2%
CC(=O)c1c(Cl)nc2ccc(Br)cc2c1-c1ccccc1,8,2,0,3,35*,x
CN(C)CCCN(C(=O)c1ccc2c(c1)CCCC2)c1nc2cc3c(cc2s1)OCO3,-2,39*,1,-27,2,x
NC(=O)NC(=O)COC(=O)CN1C(=O)C2CCCCC2C1=O (centres undefined),-1,1,1,-9,36*,-1%
SMILES,D1 potentiator,D1 agonist,TRHR agonist,D1 antagonist,TRHR enhancer,Epigenetic reg
COc1ccc(NC(=O)c2cc3c(s2)-c2c(C)cccc2OC3)cc1Cl,-4,1,1,-11,50*,9%
Cc1ccc2nc(-c3ccco3)c(Nc3ccc4c(c3)OCCO4)n2c1,-1,1,2,5,-1,-2%
COc1ccc(OC)c(NC(=O)CCN2CCN(c3ccccc3OC)CC2)c1,0,3,0,-64*,5,x
CCCn1nc(-c2ccccc2)c2nc3ccccc3nc21,8,70*,16,5,-3,3%
COc1ccc(N2CCN(C(=S)Nc3ccccc3)CC2)cc1,11,-2,0,-11,-4,x
C/C(=N\NC(=S)NCc1ccccc1)c1ccc(Br)cc1,1,4,1,16,5,-3%
COc1ccc2c(c1OC)C(=O)OC2CC(=O)O (centres undefined),0,1,1,-30*,-1,2%
Cn1nc(-c2ccccc2)cc1NS(=O)(=O)c1ccccc1,-2,2,-1,-36*,4,0%
Cc1c(C(=O)NCc2ccc(F)cc2)sc2nc(-c3ccc(F)cc3)cn12,-5,4,0,-50*,0,0%
O=C(OCn1ncc(Cl)c(Cl)c1=O)c1ccc(C(F)(F)F)cc1,-4,1,0,-48*,-13,2%
Cc1ccc(C(C)C)c(OCCNCCc2ccccc2)c1,21,58*,0,-1,-1,x
CCc1ccc(-c2cc(C(=O)N/N=C/c3c[nH]c4ccccc34)[nH]n2)cc1,-6,3,0,-14,36*,0%
Brc1cccc(CNCCSc2nnnn2-c2ccccc2)c1,5,5,-2,7,-3,9%
COc1ccc(C(=O)N2CCC(C(=O)NC3CC3)CC2)cc1,-3,1,1,-14,-4,x
CCC1Sc2ccc(S(=O)(=O)Nc3ccc(OC)c(OC)c3)cc2NC1=O (centres undefined),5,7,0,-8,-2,x
CCc1ccccc1NC(=O)Cn1nnc(-c2nc(-c3ccncc3)no2)c1N,-1,-2,0,9,-2,2%
COc1ccccc1CN(CC(=O)NCc1ccc2c(c1)OCO2)C(=O)c1csnn1,4,-2,0,-2,-8,x
Cc1cc(C(F)F)n2ncc(C(=O)NCc3ccccc3C(F)(F)F)c2n1,9,6,0,15,-14,-1%
